Source: the supplement of paper PMC10849652
Targets with a hit are over-represented here; the source holds about 7,900 in all. About 0.6% of all pairs of compound and target were hits.

Columns and labels:
Test in all cases: log2 fold change, soluble protein after heating vs DMSO (PISA); higher = thermal stabilisation; K562 cells, 10 uM, 30 min; active = over 0.2 and 3.5 SD of the protein, either way, in both replicates (recomputed)
erlotinib = compound: C#Cc1cccc(Nc2ncnc3cc(OCCOC)c(OCCOC)cc23)c1 [erlotinib]
Procedure, shortened: (§1)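 Aliquots of K562 cells (2×10^6 cells/mL) treated with 10 μM compound for 30 min were heated for 3 min over 48°C-58°C. After pooling and extraction in PBS with 0.5% NP-40 at 4°C, soluble protein from a 21,000xg, 90 min spin was quantified by TMTpro 16plex LC-MS/MS with channel sums equalised. Thermal stability is expressed against control samples, from duplicates, as a log2 fold change.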

[1] = compound: C/C(=N\NC(=O)C1=CC(=CC=C1)S(=O)(=O)N2CCOCC2)/C3=C(C=CC(=C3)Cl)O
Procedure, shortened: as §1

[2] = compound: C1=CC(=C(C=C1Cl)C2=NC3=NC=CN=C3C(=N2)NC4=CC=NC=C4)F
Procedure, shortened: as §1

[3] = compound: C1=CC(=CC=C1C2=NC3=C(N2)C=C(C=C3)C(=O)N)OC4=CC=C(C=C4)Cl
Procedure, shortened: as §1

[4] = compound: C1=CC2=C(C=CC(=C2)/C=C\3/C(=O)NC(=NCC4=CC=CS4)S3)N=C1
Procedure, shortened: as §1

[5] = compound: C1=CC2=NC=CN=C2C=C1/C=C/3\C(=O)NC(=O)S3
Procedure, shortened: as §1

[6] = compound: C1=CC=C(C=C1)C2=NC(=C(N2)C3=CC=NC=C3)C4=CC(=C(C=C4)Cl)O
Procedure, shortened: as §1

[7] = compound: C1=CC=C2C(=C1)C3=NNC4=CC=CC(=C43)C2=O
Procedure, shortened: as §1

[8] = compound: C1CCN(C1)C(=O)NC2=CC=CC(=C2)NC3=NC=C(C(=N3)NCCC4=CN=CN4)Br
Procedure, shortened: as §1

[9] = compound: C1CN(CCC1(CC2=CC=C(C=C2)Cl)N)C3=NC=NC4=C3C=CN4
Procedure, shortened: as §1

Measured: log2 fold change

CNOT4 isoform 6 (UniProt O95628)
UniProt O95628, sequence (O95628 whole entry, looked up): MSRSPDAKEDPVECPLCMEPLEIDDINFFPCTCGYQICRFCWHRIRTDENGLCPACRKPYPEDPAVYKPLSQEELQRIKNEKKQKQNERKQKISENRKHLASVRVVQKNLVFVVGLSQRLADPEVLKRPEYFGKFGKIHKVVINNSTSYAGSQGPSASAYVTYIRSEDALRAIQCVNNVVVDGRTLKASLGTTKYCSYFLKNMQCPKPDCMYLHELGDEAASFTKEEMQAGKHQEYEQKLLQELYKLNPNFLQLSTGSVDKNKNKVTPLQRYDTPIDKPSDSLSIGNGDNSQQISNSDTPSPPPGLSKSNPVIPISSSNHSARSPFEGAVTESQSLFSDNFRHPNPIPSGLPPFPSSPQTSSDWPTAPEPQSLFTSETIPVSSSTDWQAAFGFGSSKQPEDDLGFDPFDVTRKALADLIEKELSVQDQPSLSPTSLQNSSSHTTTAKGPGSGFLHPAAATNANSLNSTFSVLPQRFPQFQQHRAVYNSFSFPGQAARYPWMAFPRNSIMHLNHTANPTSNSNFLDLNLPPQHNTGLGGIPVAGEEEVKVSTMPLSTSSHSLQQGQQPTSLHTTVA
inactive: erlotinib 0.004 | [1] 0.06 | [2] 0.026 | [3] 0.014 | [4] 0.03 | [5] 0.003 | [6] -0.007 | [7] -0.043 | [8] -0.011 | [9] 0.044

CCDC82 (UniProt Q8N4S0)
inactive: erlotinib -0.08 | [1] 0.035 | [2] 0.011 | [3] -0.026 | [4] -0.01 | [5] 0.046 | [6] -0.022 | [7] -0.092 | [8] -0.004 | [9] 0.022

CHERP (UniProt Q8IWX8)
inactive: erlotinib 0.083 | [1] 0.065 | [2] 0.014 | [3] 0.053 | [4] -0.03 | [5] 0.09 | [6] 0.026 | [7] -0.036 | [8] -0.084 | [9] -0.113

CPT1A (UniProt P50416)
inactive: erlotinib -0.008 | [1] 0.042 | [2] -0.111 | [3] 0.008 | [4] -0.028 | [5] -0.096 | [6] 0 | [7] 0.081 | [8] -0.055 | [9] 0.076

CASTOR2 (UniProt A6NHX0)
inactive: erlotinib -0.026 | [1] 0.117 | [2] 0.013 | [3] 0.018 | [4] -0.031 | [5] 0.017 | [6] 0.029 | [7] -0.017 | [8] -0.065 | [9] -0.002

CD63 (UniProt P08962)
inactive: erlotinib 0.01 | [1] 0.024 | [2] -0.045 | [3] -0.089 | [4] -0.027 | [5] 0.069 | [6] 0.009 | [7] 0.002 | [8] 0.004 | [9] 0.034

CLPTM1L (UniProt Q96KA5)
inactive: erlotinib 0.011 | [1] 0.04 | [2] -0.029 | [3] 0.063 | [4] 0.032 | [5] 0.018 | [6] -0.002 | [7] -0.037 | [8] -0.022 | [9] 0.017

CDC42BPA isoform 6 (UniProt Q5VT25)
UniProt Q5VT25, sequence (Q5VT25 whole entry, looked up): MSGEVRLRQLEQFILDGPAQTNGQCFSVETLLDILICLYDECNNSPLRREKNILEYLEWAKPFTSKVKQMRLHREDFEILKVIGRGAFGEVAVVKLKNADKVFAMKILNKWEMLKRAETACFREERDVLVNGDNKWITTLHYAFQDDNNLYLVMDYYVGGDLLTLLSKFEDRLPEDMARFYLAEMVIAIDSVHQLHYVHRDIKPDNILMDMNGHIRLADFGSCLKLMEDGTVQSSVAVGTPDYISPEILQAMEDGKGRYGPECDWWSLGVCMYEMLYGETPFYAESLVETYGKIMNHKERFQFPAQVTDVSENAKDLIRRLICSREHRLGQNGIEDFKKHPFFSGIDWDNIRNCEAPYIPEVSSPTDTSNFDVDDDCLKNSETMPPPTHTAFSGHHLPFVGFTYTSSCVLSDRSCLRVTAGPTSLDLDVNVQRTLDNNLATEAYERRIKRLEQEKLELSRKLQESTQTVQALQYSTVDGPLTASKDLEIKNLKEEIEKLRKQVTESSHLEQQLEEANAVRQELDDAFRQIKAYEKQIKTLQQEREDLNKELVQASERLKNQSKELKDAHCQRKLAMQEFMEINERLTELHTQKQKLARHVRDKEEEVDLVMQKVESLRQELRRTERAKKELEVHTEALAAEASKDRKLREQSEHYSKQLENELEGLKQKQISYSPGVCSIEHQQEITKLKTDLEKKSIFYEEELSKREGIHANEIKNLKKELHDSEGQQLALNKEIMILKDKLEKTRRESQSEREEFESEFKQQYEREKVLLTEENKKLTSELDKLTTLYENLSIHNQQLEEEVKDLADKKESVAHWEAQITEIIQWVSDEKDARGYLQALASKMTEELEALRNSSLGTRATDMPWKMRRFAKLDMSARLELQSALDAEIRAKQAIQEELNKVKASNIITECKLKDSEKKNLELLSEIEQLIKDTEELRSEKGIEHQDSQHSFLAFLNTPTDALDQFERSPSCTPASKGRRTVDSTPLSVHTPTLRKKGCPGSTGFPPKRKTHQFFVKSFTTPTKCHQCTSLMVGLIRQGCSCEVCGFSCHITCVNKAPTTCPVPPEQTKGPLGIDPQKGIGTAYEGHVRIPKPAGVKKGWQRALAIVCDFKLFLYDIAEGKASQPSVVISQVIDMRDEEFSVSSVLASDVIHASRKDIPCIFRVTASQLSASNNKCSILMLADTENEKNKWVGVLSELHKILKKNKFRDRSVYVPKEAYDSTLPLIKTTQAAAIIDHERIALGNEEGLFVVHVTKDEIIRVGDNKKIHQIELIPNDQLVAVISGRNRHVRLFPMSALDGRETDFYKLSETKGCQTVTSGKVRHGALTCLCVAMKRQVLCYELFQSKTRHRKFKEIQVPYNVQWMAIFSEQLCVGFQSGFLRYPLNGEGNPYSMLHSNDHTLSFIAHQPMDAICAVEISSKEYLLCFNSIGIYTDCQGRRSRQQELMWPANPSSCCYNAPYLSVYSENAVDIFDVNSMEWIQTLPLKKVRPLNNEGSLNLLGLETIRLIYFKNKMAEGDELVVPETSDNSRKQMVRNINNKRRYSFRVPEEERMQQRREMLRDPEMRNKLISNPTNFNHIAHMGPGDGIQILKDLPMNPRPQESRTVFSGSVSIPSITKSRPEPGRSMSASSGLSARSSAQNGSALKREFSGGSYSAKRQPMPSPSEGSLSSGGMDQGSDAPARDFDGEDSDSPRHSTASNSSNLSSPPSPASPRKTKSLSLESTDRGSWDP
inactive: erlotinib -0.081 | [1] 0.115 | [2] -0.022 | [3] 0.008 | [4] -0.337 | [5] -0.011 | [6] 0.03 | [7] 0.073 | [8] -0.03 | [9] -0.396

CIT isoform 4 (UniProt O14578)
inactive: erlotinib -0.015 | [1] 0.045 | [2] -0.044 | [3] 0 | [4] -0.176 | [5] 0.13 | [6] -0.027 | [7] -0.002 | [8] -0.037 | [9] 0.021

C19orf53 (UniProt Q9UNZ5)
inactive: erlotinib -0.161 | [1] -0.216 | [2] -0.52 | [3] 0.079 | [4] -0.129 | [5] -0.011 | [6] -0.024 | [7] -0.028 | [8] 0.053 | [9] -0.176

C9orf64 (UniProt Q5T6V5)
inactive: erlotinib 0.046 | [1] 0.142 | [2] 0.009 | [3] 0.065 | [4] 0.117 | [5] 0.017 | [6] 0.054 | [7] -0.037 | [8] -0.001 | [9] -0.039

CPSF3 (UniProt Q9UKF6)
inactive: erlotinib 0.006 | [1] 0.104 | [2] 0.028 | [3] 0 | [4] -0.003 | [5] 0.048 | [6] 0 | [7] -0.022 | [8] -0.005 | [9] -0.011

CPD (UniProt O75976)
inactive: erlotinib -0.025 | [1] -0.08 | [2] 0.009 | [3] 0.028 | [4] 0.055 | [5] 0.011 | [6] -0.007 | [7] -0.041 | [8] -0.045 | [9] 0.008

CDK13 (UniProt Q14004)
inactive: erlotinib -0.064 | [1] 0.039 | [2] -0.147 | [3] 0.028 | [4] -0.126 | [5] -0.014 | [6] -0.012 | [7] -0.212 | [8] -0.006 | [9] -0.129

CERT isoform 3 (UniProt Q9Y5P4)
inactive: erlotinib 0.05 | [1] 0.083 | [2] 0.018 | [3] -0.009 | [4] 0.039 | [5] 0.005 | [6] 0.044 | [7] 0 | [8] -0.054 | [9] -0.007

COASY isoform 2 (UniProt Q13057)
inactive: erlotinib -0.022 | [1] 0.1 | [2] 0.042 | [3] -0.067 | [4] 0.032 | [5] 0.01 | [6] 0.076 | [7] 0.043 | [8] -0.011 | [9] 0.092

CHAC2 (UniProt Q8WUX2)
inactive: erlotinib 0.025 | [1] -0.011 | [2] 0.001 | [3] -0.012 | [4] -0.003 | [5] -0.033 | [6] -0.018 | [7] 0.001 | [8] -0.025 | [9] 0.093

CD151 (UniProt P48509)
inactive: erlotinib -0.035 | [1] 0.029 | [2] 0.045 | [3] 0.103 | [4] -0.021 | [5] 0.069 | [6] 0.021 | [7] -0.125 | [8] -0.021 | [9] 0.113

CKS1B (UniProt P61024)
inactive: erlotinib -0.014 | [1] 0 | [2] 0.028 | [3] -0.013 | [4] 0.044 | [5] 0.029 | [6] 0.11 | [7] -0.045 | [8] -0.012 | [9] 0.034

CHCHD2 (UniProt Q9Y6H1)
inactive: erlotinib -0.083 | [1] 0.107 | [2] 0.092 | [3] 0.049 | [4] 0.028 | [5] 0.032 | [6] -0.028 | [7] 0.098 | [8] 0.003 | [9] -0.001

C4A (UniProt P0C0L4)
inactive: erlotinib -0.117 | [1] -0.05 | [2] 0.024 | [3] 0.078 | [4] 0.12 | [5] -0.032 | [6] 0.002 | [7] -0.132 | [8] 0.072 | [9] 0.104

CLUH, A0A494C0R8
inactive: erlotinib -0.008 | [1] -0.081 | [2] 0.253 | [3] -0.107 | [4] 0.127 | [5] 0.235 | [6] -0.081 | [7] 0.03 | [8] 0.07 | [9] 0.05

CHD3 isoform 3 (UniProt Q12873)
UniProt Q12873, sequence (Q12873 whole entry, looked up): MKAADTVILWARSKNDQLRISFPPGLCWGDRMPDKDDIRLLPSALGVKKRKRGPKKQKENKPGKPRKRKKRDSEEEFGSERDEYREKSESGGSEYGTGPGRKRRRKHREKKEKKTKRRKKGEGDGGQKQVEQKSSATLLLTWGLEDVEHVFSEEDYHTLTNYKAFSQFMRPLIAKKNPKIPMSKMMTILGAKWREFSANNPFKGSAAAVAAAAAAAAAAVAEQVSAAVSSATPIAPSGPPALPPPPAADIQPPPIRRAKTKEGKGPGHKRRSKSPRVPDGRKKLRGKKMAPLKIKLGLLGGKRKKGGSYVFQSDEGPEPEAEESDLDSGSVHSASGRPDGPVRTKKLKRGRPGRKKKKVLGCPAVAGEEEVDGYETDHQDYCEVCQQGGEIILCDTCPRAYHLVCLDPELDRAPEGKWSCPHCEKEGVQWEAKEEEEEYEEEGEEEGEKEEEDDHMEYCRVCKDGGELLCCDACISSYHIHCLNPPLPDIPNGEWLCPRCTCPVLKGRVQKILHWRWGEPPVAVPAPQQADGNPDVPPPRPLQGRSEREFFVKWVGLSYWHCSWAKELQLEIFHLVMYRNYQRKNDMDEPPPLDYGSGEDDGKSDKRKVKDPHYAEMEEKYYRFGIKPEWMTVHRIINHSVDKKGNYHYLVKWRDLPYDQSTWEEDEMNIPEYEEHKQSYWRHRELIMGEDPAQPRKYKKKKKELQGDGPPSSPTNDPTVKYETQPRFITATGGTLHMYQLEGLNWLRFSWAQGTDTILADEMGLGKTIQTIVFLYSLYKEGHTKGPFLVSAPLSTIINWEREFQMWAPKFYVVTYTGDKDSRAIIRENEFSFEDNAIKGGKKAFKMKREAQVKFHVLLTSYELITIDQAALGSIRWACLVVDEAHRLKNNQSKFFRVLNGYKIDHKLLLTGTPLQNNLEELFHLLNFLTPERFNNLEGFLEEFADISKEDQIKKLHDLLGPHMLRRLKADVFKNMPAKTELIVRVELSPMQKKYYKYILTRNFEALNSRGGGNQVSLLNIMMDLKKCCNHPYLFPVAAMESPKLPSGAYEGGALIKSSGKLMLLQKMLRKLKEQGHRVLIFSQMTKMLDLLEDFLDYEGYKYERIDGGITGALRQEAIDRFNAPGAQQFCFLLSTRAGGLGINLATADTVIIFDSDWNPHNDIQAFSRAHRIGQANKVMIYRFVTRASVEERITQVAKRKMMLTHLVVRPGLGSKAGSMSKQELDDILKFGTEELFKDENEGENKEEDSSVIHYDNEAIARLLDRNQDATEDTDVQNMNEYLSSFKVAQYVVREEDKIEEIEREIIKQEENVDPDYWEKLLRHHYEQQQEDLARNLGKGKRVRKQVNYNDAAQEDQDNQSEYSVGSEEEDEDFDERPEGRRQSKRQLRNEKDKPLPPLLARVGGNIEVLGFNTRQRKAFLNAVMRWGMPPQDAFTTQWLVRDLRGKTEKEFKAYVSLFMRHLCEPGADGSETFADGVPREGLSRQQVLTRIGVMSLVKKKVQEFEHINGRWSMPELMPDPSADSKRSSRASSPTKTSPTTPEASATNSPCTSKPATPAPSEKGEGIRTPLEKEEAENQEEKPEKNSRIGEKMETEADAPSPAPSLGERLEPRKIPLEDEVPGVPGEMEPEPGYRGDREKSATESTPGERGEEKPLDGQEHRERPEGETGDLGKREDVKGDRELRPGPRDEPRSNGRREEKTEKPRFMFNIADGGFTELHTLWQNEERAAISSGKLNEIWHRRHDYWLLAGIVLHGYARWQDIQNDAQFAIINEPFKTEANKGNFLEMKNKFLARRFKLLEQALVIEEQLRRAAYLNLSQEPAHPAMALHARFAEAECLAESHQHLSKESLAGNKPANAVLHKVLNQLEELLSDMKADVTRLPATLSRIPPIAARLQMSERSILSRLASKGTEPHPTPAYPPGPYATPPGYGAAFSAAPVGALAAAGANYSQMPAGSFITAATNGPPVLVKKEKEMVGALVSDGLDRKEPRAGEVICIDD
inactive: erlotinib -0.052 | [1] 0.148 | [2] 0.005 | [3] -0.062 | [4] 0 | [5] 0.034 | [6] 0.388 | [7] -0.123 | [8] -0.125 | [9] -0.093

COPS3 (UniProt Q9UNS2)
inactive: erlotinib -0.019 | [1] 0.035 | [2] 0.091 | [3] 0.016 | [4] 0.055 | [5] 0.01 | [6] -0.009 | [7] 0.007 | [8] 0.014 | [9] 0.014

CPSF7 isoform 3 (UniProt Q8N684)
inactive: erlotinib -0.035 | [1] 0.054 | [2] -0.015 | [3] 0.041 | [4] -0.001 | [5] 0.005 | [6] 0.01 | [7] -0.005 | [8] -0.035 | [9] -0.016

CDAN1 (UniProt Q8IWY9)
inactive: erlotinib -0.031 | [1] 0.048 | [2] -0.171 | [3] -0.011 | [4] 0.039 | [5] 0.066 | [6] 0.019 | [7] -0.057 | [8] 0.109 | [9] 0.03

COX7C (UniProt P15954)
UniProt P15954, sequence (P15954 whole entry, looked up): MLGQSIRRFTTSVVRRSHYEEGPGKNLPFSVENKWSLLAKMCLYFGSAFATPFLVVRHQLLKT
inactive: erlotinib -0.006 | [1] 0.134 | [2] 0.209 | [3] 0.154 | [4] -0.174 | [5] 0.073 | [6] 0.08 | [7] 0.27 | [8] -0.003 | [9] 0.047

CSK (UniProt P41240)
UniProt P41240, sequence (P41240 whole entry, looked up): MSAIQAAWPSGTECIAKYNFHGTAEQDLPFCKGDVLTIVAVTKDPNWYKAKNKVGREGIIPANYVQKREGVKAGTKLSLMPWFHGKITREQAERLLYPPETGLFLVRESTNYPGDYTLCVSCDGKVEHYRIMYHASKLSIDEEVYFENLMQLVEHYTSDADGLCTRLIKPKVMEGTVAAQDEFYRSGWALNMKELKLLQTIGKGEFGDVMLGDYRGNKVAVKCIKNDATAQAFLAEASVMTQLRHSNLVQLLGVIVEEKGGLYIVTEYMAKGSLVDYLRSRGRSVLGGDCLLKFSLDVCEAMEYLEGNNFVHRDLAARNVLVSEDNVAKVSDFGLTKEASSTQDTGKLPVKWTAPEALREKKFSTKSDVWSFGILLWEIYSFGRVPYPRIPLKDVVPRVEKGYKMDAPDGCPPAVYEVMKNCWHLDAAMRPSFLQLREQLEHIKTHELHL
inactive: erlotinib 0.023 | [1] 0.031 | [2] -0.038 | [3] 0.005 | [4] 0.056 | [5] -0.022 | [6] 0.024 | [7] -0.02 | [8] -0.034 | [9] -0.05

CAMK2G isoform 6 (UniProt Q13555)
inactive: erlotinib -0.003 | [1] -0.096 | [2] -0.047 | [3] -0.098 | [4] 0.054 | [5] 0.009 | [6] 0.055 | [7] 0.08 | [8] -0.02 | [9] 0.015

COMT (UniProt P21964)
UniProt P21964, sequence (P21964 whole entry, looked up): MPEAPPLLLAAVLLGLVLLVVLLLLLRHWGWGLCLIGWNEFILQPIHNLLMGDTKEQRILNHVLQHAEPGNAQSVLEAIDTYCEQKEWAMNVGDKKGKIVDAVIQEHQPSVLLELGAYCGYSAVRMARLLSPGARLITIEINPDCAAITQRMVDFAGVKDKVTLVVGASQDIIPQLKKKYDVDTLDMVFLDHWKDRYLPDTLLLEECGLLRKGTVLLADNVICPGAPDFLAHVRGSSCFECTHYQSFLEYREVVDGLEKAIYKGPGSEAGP
inactive: erlotinib -0.026 | [1] 0.076 | [2] -0.015 | [3] -0.08 | [4] 0.023 | [5] 0.012 | [6] 0.026 | [7] 0.029 | [8] 0.031 | [9] -0.059
